Screens: PubChem BioAssay, Johns Hopkins Ion Channel Center
CHT PAM: allosterically activates the human high affinity choline transporter; CHT-expressing cells, membrane potential dye, choline EC20; hits give high values; LV-AA mutant CHT in HEK293 cells; 310,000 compounds, 0.49% hits; Q9GZV3; AID 488977; B-score at 10 µM;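 active means initial fluorescence not abnormally high and integrated response B-score, plate-corrected, over 3 SD above library mean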
Target sequence (Q9GZV3 whole entry, looked up): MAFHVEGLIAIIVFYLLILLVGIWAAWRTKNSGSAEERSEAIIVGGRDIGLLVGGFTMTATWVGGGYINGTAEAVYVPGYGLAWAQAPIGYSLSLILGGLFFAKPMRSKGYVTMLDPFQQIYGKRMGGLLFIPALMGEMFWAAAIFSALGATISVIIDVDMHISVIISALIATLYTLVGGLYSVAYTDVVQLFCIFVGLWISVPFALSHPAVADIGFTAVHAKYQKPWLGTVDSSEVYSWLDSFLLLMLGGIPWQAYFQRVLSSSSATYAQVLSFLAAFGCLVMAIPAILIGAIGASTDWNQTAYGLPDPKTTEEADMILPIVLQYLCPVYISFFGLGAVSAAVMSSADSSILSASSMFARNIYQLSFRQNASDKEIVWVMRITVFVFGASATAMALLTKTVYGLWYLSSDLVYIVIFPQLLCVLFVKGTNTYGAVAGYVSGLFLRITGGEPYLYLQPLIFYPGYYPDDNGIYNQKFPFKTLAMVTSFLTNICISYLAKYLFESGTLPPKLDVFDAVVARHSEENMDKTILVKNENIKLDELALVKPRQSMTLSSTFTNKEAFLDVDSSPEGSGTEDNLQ
TMEM16A act: activates or potentiates the mouse TMEM16A chloride channel. Q8BHY3. HEK293 TMEM16A/YFP-H148Q/I152L, iodide quench fluorescence; hits give low values. B-score at 10 µM. 340,000 compounds, 0.3% hits. AID 623877;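 active means fluorescence-ratio B-score plate-corrected deviation score at least 3 library SD below zero, with starting fluorescence score within 5 deviations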;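 further: channel opened by trigger with iodide after compound preincubation; score built on the fluorescence ratio of max minus min over baseline; more negative score means more quench and so TMEM16A activation or potentiation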
CHT inh: inhibitors of human choline transporter CHT; CHT-expressing cells, membrane potential dye, choline response; hits give low values; B-score at 10 µM; 310,000 compounds, 0.86% hits; AID 488975;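 active means B-score over 3 SD under the library average, and starting fluorescence ratio not unusually high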;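 further: choline stimulus applied at its EC90 after an EC20 pre-addition; B-score computed on integrated fluorescence ratio after choline addition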
TMEM16A inh: blocks the mouse calcium-activated chloride channel TMEM16A; normalized B-score (activity score, 25-100; higher = stronger inhibition) at 10 µM; HEK293 TMEM16A/YFP iodide influx fluorescence, ionomycin; Q8BHY3; 310,000 compounds, 1.2% hits;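 active means ratio plate-corrected score three or more library SD toward inhibition, starting fluorescence score within five deviations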;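 further: score derived from kinetic fluorescence span divided by baseline fluorescence per well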
CHT block conf: confirmation of human choline transporter CHT inhibitors | 2,400 compounds, 70% hits | shares compounds with CHT inh | CHT activity remaining % of control (hits give low values), % at 10 µM | CHT-expressing cells, choline membrane potential dye; LV-to-AA substituted CHT, HEK293 cells;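 active means choline transporter activity left, mean of duplicates at 10 µM, below buffer-only control mean minus 3 SD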;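 further: depolarization triggered by choline at its EC90 following an EC20 pre-addition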
HEK293 MPD ctr: CHT inhibitor counter-screen hit in parental HEK293 cells | 2,400 compounds, 4% hits | membrane potential ratio readout (active if shifted either direction beyond buffer ±3SD; no single direction) at 10 µM | shares compounds with CHT inh | membrane potential dye, choline response; active = decrease or increase beyond buffer ±3SD;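 further: parental cells lack the transporter so any hit is non-specific; ratio is peak minus trough fluorescence over baseline after EC90 choline challenge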
Hits are given with their value; i = inactive; nt = no result given. Most compounds without a hit are left out; they make up all but 2.4% or so of the library.

SMILES | CHT PAM | TMEM16A act | CHT inh | TMEM16A inh | CHT block conf | HEK293 MPD ctr
Cn1nc(-c2ccccc2)c2nc3ccccc3nc21 | i | i | -6.3 | i | i | -9.9
CSC1=NSC2=NC(=O)/C(=C\c3ccc(OC(=O)c4ccco4)cc3)C(=N)N12 | i | i | i | i | nt | nt
CN(C)c1ccc(-c2nnn(CC(=O)N3c4ccccc4CCc4ccccc43)n2)cc1 | i | i | -7.2 | i | i | i
S=C(NCc1ccncc1)Nc1cc(Cl)cc(Cl)c1 | i | i | i | i | nt | nt
O=C(O)c1[nH]c2ccc(Cl)cc2c1CC(=O)N1CCN(c2ccccc2)CC1 | i | i | -7.63 | i | 36.5% | i
Cc1ccc(NC(=O)c2ccc(Cn3cc([N+](=O)[O-])cn3)cc2)c(C)c1 | i | i | -5.2 | i | 42% | i
COc1ccccc1C(=O)NC(=O)COC(=O)C1CC1C (stereo not given) | i | i | i | i | nt | nt
O=C1CC(N2CCN(c3ccc(F)cc3)CC2)C(=O)N1Cc1cccs1 (stereo not given) | i | i | i | i | nt | nt
O=c1[nH]c(C(F)(F)F)nc2ccccc12 | i | i | -5.1 | i | i | i
Fc1ccccc1Cc1noc(CN2CCN(Cc3ccc4c(c3)OCO4)CC2)n1 | i | i | i | i | nt | nt
O=[N+]([O-])c1cc(C(F)(F)F)cc([N+](=O)[O-])c1N1CCCNCC1 | i | i | -8.77 | i | 16.3% | i
Cc1ccc(/C=C/C(=O)c2ccccc2)cc1 | i | i | i | i | nt | nt
O=C(NCC(c1ccco1)N1CCCCC1)c1cccc(NS(=O)(=O)c2ccc(Br)cc2)c1 (stereo not given) | i | i | -11.1 | i | 36.5% | i
Cc1ccc(NS(=O)(=O)c2cccc(C(=O)NCC(c3ccco3)N3CCCCC3)c2)cc1 (stereo not given) | i | i | -13.2 | i | 2.4% | i
COc1ccc(C2=Nn3c(nnc3-c3ccccc3OC)SC2)cc1OC | i | i | -6.86 | i | 47.7% | i
CCCNS(=O)(=O)c1cccc(C(=O)NC2CCCc3ccccc32)c1 (stereo not given) | i | i | -12 | i | 20% | i
CN(C)C(C)(C)C#CCC(c1ccccc1)c1ccccc1 | i | i | i | i | nt | nt
CCOc1ccc(Oc2ccc(S(=O)(=O)N3CCOCC3)cc2N)cc1 | i | i | i | i | nt | nt
Cc1ccc(S(=O)(=O)Oc2ccc(/C=C3/C(=N)N4C(=NC3=O)SN=C4S(C)(=O)=O)cc2)cc1 | i | i | -6.1 | i | 48% | i
O=C(C=Cc1cccc(O)c1)c1ccccc1O | nt | i | nt | nt | nt | nt
COc1ccc(OC)c(/C=C2\SC(=S)N(NS(=O)(=O)c3ccccc3)C2=O)c1 | i | i | -6.26 | i | 56.9% | i
CC(NC(=O)CCN1C(=O)c2ccccc2C1=O)c1ccc2c(c1)CCCC2 (stereo not given) | i | i | -5.4 | i | i | i
CCc1ccc(N/C(=N/c2nc(C)cc(C)n2)NC(C)=O)cc1 | i | i | -5.79 | i | 57.6% | i
Cc1ccc(N2CC(C(=O)Nc3ncc([N+](=O)[O-])s3)CC2=O)cc1 (stereo not given) | i | i | -5.02 | i | 49.6% | i
Cc1ccc(C)c(Nc2c([N+](=O)[O-])cc(C(=O)N3CC(=O)Nc4ccccc43)cc2[N+](=O)[O-])c1 | i | i | -5.85 | i | i | i
SMILES | CHT PAM | TMEM16A act | CHT inh | TMEM16A inh | CHT block conf | HEK293 MPD ctr
CCN(CC)CCCn1c2c(c(SCC(=O)N3CCc4ccccc43)nc1=O)CCC2 | i | i | -7.95 | i | 42.4% | i
Cc1cc(C)c[n+](CC(=O)c2c(C)cc(C)c([N+](=O)[O-])c2C)c1 | i | i | -7.85 | i | 44.6% | i
CC(C)c1nc(CNC(=O)c2ccc(OC3CCN(Cc4ccccn4)CC3)cc2)cs1 | i | i | i | i | nt | nt
CC(C)N(Cc1nccn1C)C(=O)c1cc(COc2ccc3ncccc3c2)on1 | i | i | i | i | nt | nt
COc1ccc(N2C(=O)C(CC(=O)Nc3ccccc3)N(CCc3ccc(OC)c(OC)c3)C2=O)cc1 (stereo not given) | i | i | -8.7 | i | i | i
CCCCC1C2=C(CCCC2=O)OC2=C1C(=O)CCC2 | i | i | i | i | nt | nt
Cc1nnc(SCc2ccc(F)cc2)n1NC/C=C/c1ccccc1 | i | i | -7.1 | i | i | i
CN(C)CCCn1c(=O)n(CCc2ccccc2)c(=O)c2c3c(sc21)CCCCC3 | i | i | -7.78 | i | 31.1% | i
COc1cccc(C(=O)NN/C(C)=C/C(=O)C(F)(F)C(F)(F)C(F)(F)F)c1 | i | i | -8.4 | i | 67% | i
O=C(COc1ccccc1-c1ccccc1)NNC(=O)NC1CCCCC1 | i | i | -6.3 | i | 34% | i
CCCCNC(=O)c1cn(CC)c2ccc(S(=O)(=O)N3CCCC3)cc2c1=O | i | i | i | i | nt | nt
CS(=O)(=O)C1=NSC2=NC(=O)/C(=C\c3ccc(OS(=O)(=O)c4ccccc4)cc3)C(=N)N21 | i | i | -6.6 | i | 58% | i
O=C(O)CC(c1cccc2ccccc12)N1Cc2ccccc2C1=O (stereo not given) | i | i | i | i | nt | nt
CC(=O)c1cc2c(cc1NC(=O)CCNC(=O)c1ccccc1Cl)OCO2 | i | i | -5.6 | i | 50% | i
CNc1nc(SC)nc2ccsc12 | i | i | -13.8 | i | 4.2% | i
COc1ccccc1N1CCN(S(=O)(=O)c2c(C)[nH]c(C)c2C(=O)N2CCCCC2)CC1 | i | i | i | i | nt | nt
COc1ccc(NC(=O)CSc2nccn2Cc2ccccc2)cc1 | i | i | -5.3 | i | 56% | i
C=CCNc1nc2ccccc2nc1NS(=O)(=O)c1ccc(Br)cc1 | i | nt | -5.1 | 25 | 69% | i
CN(Cc1nc2ccc(F)cc2[nH]1)Cc1c(C(=O)N(C)C)nc2ccc(Cl)cn12 | i | i | i | i | nt | nt
Cc1cc(OC(C)C(=O)NCCN2CCOCC2)c2c(C)cc(=O)oc2c1 (stereo not given) | i | i | i | i | nt | nt
O=C(CCC(=O)N1CCOc2ccc(Cl)cc21)NCc1ccccc1 | i | i | -6.3 | i | i | i
NNC(=S)NCc1cccnc1 | i | i | i | i | nt | nt
COc1ccc(CC(=O)N2CCc3cc(OC)c(OC)cc3C2C)c(OC)c1 (stereo not given) | i | i | -12.1 | i | i | i
O=C(Cn1[nH]c(=O)c2ccccc2c1=O)OCC(=O)N1CCc2ccccc2C1 | i | i | -5.4 | i | i | i
CC(NC(=O)c1cccc(Cl)c1)C1CC2CCC1C2 (stereo not given) | i | i | i | i | nt | nt
O=S(=O)(NC1CCCCC1N1CCCCC1)c1ccccc1 (stereo not given) | i | i | i | i | nt | nt
